Screening data from PubChem BioAssay.
KDM5B inhibitor: KDM5B demethylase inhibition; AID 1347165; 2.6% of 220,000 active; KDM5B demethylase, FDH-coupled NADH fluorescence (FDH is formaldehyde dehydrogenase); Potency, µM (series often up to 57.7 µM), actives largely listed as inhibitors; active means well fitted inhibition curve with a large enough effect; further: 0% is about no effect; nearly all actives have a fitted effect of over 70% in size
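qHTS format, multiple compound concentrations. Buffer 50 mM HEPES pH 7.5/0.01% Tween-20; 200 nM KDM5BΔAP final; 10 min compound preincubation; substrate-mix levels 12.5 µM peptide, 25 µM α-KG, 0.25 mM NAD⁺; 30 min RT; ΔRFU.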
* marks the source's active call; other numbers are inactive results; i = inactive. The entries come from a sample that favours hits as a whole. Potency means the concentration at half of the fitted maximal effect.

SMILES	KDM5B inhibitor
Cc1noc(C)c1-c1cc(-c2cccnc2)cn2cncc12	35µM*
Cc1ccc(C(=O)Nc2c(NC3CCCC3)c3ccccc3oc2=O)cc1	i
CCc1cc(C(c2ccccc2OC)N2CCN(C)CC2)c(NC(=O)c2ccco2)s1 (stereo not given)	i
O=[S+]([O-])(c1ccncc1)c1nnn2c1nc(NCc1ccncc1)c1ccccc12	i
O=C(NC1(C(F)(F)F)C(=O)Nc2c1c(=O)[nH]c(=O)n2-c1ccc(Cl)cc1)c1ccco1 (stereo not given)	i
CCC1CCc2sc(-c3nnc(SCC(=O)NC(C)(C)C)n3C)cc2C1 (stereo not given)	i
CC(=O)N1C[C@@H]2CCCN3CCC[C@@H]([C@H]23)[C@H]1CCCC(=O)NCCCN1CCCCC1	25µM*
O=C(C=C(Sc1ccccc1)Sc1ccccc1)C(F)(F)F	i
CCCCNC(=O)c1cccc(C(=O)OC)c1	i
O=C(Nc1cnc2ccccc2c1)c1ccc(Cl)cc1Cl	i
O=C(COc1ccc(F)cc1)N1CCN(c2cc(-c3ccccc3)[nH]n2)CC1	i
COc1cccc(Nc2ncc3c(n2)C(C)(C(=O)Nc2nc(C)cs2)CC3)c1 (stereo not given)	35µM*
O=C(NCc1ccco1)N1CCc2c(nc(-c3ccc(F)cc3)[nH]c2=O)C1	i
CCC(=O)N(C)C(c1ccc(C)cc1)c1c[nH]c2ccccc12 (stereo not given)	i
Cc1nnc(-c2cc(-c3ccsc3)ccn2)n1Cc1ccccc1	i
CCn1cc(C#N)c(=O)n(Cc2nc(-c3ccccc3C)no2)c1=O	i
CC(C)S(=O)(=O)c1ncc(CN(CCO)Cc2ccccc2)n1CCc1ccccc1	i
COc1cccc(NC(=O)Cn2c(N3CCc4ccccc4C3)nc(C)cc2=O)c1	11µM*
CNC(=O)c1cccc(-c2cnc(NC(=O)c3ccncc3)c3c2CCO3)c1	i
O=C1CC(c2noc(-c3cccc(F)c3)n2)CN1C1CCCCC1 (stereo not given)	i
CC(C)NC(=O)Nc1ccc(CN)cc1	i
CN1C[C@@H](NC(=O)c2ccc(-c3ccccc3)cc2)C[C@H]1c1nc(-c2ccncc2)no1	i
COc1cc(C(=O)Nc2oc3c(C)cccc3c(=O)c2-c2ccccc2)cc(OC)c1OC	i
CCc1ccc(N2CC(c3noc(-c4ccc(OC)c(F)c4)n3)CC2=O)cc1 (stereo not given)	32µM*
N#CC1(C(=O)OCC(=O)Nc2ccc(N3CCOCC3)cc2)CCCC1	i
SMILES	KDM5B inhibitor
CCCOc1ccccc1C(=O)Nc1ccc(OCCC)c2ncccc12	i
COc1ncccc1-c1cccc(COc2ccc3c(cnn3CC[S+](C)(=O)[O-])c2)c1	32µM*
Cc1occc1-c1nc2ncccc2[nH]1	32µM*
CCN(CC(=O)Nc1ccccc1C(F)(F)F)Cc1nc2ccccc2o1	i
CCCc1cc(CN(C)c2nc(CCN)nc3sc(C)c(C)c23)[nH]n1	22µM*
COC[C@@H]1CN(C(=O)c2cc3ccc(OC)cc3[nH]2)C[C@H]1C(N)=O	i
CN1CCN(C(CNCC(O)COC2CCCc3ccccc32)c2cccs2)CC1 (stereo not given)	i
Cc1cccc(-n2c(=O)c3c(cc(C)n3C)n(CC(=O)Nc3ccc4c(c3)OCO4)c2=O)c1	i
C1CCC(COCCc2noc(C3CCCN3)n2)C1 (stereo not given)	i
O=C(c1cc(-c2ccco2)[nH]n1)N1CCN(c2ccccc2)CC1	i
CCCCn1nc(C(=O)Nc2ccc3nc(N4CCOCC4)sc3c2)c2ccccc2c1=O	i
CN1CCOc2c(C(=O)NCCC(N)=O)cc(-c3ccccc3)cc21	35µM*
O=C1COc2ccc(-c3ccc4c(c3)OCO4)nc2CN1Cc1ccc(F)cc1	35µM*
COCCN(C)C(=O)c1ccc2c(c1)NC(C)(CCCCc1ccccc1)CO2 (stereo not given)	i
COc1ccc(CN2C(=O)CO[C@H]3CN(Cc4ccccc4)C[C@H]32)cc1	i
O=C(NC1(C(F)(F)F)N=C(c2ccccc2)N(Cc2ccco2)C1=O)c1ccc(F)cc1 (stereo not given)	i
CCOC(=O)C(NC=C(C#N)C#N)C(=O)OCC	i
CONC(=O)COc1ccc(C(C)C)c(C)c1	i
Cc1cccc(NC(=O)Cn2cnc3c2c(=O)n(C)c(=O)n3C)c1C	i
CC(Oc1ccccc1)C(=O)NCCc1noc(-c2ccncc2)n1 (stereo not given)	i
CC(C)(C)c1noc(CN2CCN(C(=O)c3ccco3)CC2)n1	i
CC(C)c1ccc(CN2C[C@@H]3C(=O)N(CCc4ccccc4)C(=O)[C@@H]3C2)cc1	i
CCn1c(C(=O)N2CCCC(C(=O)N3CCOCC3)C2)cc2ccccc21 (stereo not given)	i
O=C(NCCc1cc2ccccc2[nH]1)Nc1cccc2ccccc12	i
CC(C#N)Sc1nnc(-c2c[nH]c3ccccc23)n1C1CC1 (stereo not given)	i
Cc1ccc(-c2cc3c(ccn3Cc3cccnc3)c(C3=CCOCC3)n2)cn1	35µM*
